Assay in all cases: DAPPL (digital affinity profiling via proximity ligation, sequencing); 10 mM Tris-HCl pH 7.5, 50 mM NaCl, 1 mM DTT, 4% glycerol, room temperature, 30 min; GST-TFs on glutathione beads, 16-mer random dsDNA library, 0.1% formaldehyde crosslink after washing; high values mean tight binding
Holding throughout (conditions): protein: recombinant; tags: N-terminal GST; dsDNA, one strand shown

One experiment deals with T1, ERF (Homo sapiens, UniProt P50548 1-548).
T1 sequence: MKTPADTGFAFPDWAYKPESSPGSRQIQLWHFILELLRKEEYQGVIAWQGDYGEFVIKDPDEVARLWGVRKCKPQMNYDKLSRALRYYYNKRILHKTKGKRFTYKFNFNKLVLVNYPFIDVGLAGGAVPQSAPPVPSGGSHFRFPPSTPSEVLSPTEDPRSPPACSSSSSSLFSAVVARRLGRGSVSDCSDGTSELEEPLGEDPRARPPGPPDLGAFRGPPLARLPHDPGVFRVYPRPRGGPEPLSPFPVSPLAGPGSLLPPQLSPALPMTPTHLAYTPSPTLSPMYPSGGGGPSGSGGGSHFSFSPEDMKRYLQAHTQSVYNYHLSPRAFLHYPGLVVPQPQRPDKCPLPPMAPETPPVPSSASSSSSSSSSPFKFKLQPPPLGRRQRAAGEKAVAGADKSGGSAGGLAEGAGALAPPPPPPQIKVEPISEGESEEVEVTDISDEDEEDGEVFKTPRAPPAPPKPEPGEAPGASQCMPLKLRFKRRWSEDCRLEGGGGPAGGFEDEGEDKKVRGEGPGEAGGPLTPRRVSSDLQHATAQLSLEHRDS
The procedure, abridged: (§1)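 Pools were built from human transcription factors expressed in yeast as GST fusions, captured on glutathione beads and DNA-barcoded, along with a tag-only sample. Incubation with 200 nmole of a 16-mer random double-stranded DNA library lasted 30 min at room temperature in Tris/NaCl/DTT/glycerol buffer, and was followed by washing, 0.1% formaldehyde crosslinking, proximity ligation, PCR amplification and Illumina NextSeq500 sequencing. Binding signal is the quotient of each hexamer's read frequency for a factor and its frequency for the tag-only sample.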

In a further experiment the target is T2, ETV3L (Homo sapiens, UniProt Q6ZN32 1-361).
T2 sequence: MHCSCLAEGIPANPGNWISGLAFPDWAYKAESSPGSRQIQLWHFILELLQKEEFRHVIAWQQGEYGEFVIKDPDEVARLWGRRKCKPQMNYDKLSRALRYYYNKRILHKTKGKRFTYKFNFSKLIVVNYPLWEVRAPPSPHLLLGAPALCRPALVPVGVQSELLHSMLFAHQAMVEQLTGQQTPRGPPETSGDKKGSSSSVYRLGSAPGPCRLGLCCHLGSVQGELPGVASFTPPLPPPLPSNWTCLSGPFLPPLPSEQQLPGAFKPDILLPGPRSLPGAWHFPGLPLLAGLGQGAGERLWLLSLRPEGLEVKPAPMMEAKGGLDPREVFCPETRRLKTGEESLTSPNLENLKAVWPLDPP
The procedure, abridged: as §1

The next experiment addresses T3, ETS2 (Homo sapiens, UniProt P15036 1-469).
T3 sequence: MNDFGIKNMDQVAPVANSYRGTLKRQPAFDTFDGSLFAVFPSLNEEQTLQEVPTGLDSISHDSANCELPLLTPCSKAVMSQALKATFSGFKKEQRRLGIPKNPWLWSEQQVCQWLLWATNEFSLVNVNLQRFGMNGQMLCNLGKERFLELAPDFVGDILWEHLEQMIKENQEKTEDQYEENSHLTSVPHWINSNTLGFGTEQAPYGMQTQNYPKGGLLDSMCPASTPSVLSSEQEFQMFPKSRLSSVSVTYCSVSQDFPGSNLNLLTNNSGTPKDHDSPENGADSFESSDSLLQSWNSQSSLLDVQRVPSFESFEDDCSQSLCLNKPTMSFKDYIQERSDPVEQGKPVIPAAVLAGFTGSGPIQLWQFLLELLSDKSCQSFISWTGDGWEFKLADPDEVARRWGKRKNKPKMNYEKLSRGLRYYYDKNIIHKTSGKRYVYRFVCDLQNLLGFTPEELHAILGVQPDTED
An outline of the steps:
as §1

The target of a further experiment is T4, SPDEF (Homo sapiens, UniProt O95238 1-335).
T4 sequence: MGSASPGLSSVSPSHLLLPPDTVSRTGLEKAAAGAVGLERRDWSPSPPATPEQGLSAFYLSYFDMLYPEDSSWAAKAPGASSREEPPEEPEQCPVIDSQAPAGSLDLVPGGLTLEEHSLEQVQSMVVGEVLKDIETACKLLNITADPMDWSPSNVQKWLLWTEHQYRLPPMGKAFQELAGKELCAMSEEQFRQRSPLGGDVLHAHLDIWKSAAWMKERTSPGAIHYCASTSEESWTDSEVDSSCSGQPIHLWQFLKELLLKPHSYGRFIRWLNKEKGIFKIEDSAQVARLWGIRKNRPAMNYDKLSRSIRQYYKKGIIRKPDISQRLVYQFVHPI
An outline of the steps: as §1

The next experiment addresses T5, ETV7 (Homo sapiens, UniProt Q9Y603 1-341).
T5 sequence: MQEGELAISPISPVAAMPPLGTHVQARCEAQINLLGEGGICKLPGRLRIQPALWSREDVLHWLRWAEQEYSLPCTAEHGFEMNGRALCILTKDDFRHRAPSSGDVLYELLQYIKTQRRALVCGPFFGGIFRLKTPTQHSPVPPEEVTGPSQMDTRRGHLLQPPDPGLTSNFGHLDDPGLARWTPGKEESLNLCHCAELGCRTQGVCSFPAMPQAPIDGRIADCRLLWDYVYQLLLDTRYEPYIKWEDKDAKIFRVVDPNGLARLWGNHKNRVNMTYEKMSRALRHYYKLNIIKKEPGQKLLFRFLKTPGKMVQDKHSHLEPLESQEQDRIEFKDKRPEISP
An outline of the steps:
as §1

A further experiment has as its target T6, ELF5 (Homo sapiens, UniProt Q9UKW6-2 1-255).
T6 sequence: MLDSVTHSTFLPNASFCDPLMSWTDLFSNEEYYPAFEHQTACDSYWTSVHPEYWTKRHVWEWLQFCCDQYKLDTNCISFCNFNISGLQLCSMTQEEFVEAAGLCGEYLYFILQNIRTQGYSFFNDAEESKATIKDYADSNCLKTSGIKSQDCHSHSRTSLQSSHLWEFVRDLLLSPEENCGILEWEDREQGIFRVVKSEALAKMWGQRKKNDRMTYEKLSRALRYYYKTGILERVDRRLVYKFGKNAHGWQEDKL
The procedure, abridged: as §1

A further experiment addresses T7, ETV3 (Homo sapiens, UniProt P41162-2 1-143).
T7 sequence: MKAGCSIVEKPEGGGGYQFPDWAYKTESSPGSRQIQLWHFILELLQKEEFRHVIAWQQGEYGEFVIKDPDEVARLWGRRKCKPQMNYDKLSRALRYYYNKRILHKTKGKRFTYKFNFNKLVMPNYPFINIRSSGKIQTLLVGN
An outline of the steps: as §1

The target in the next experiment is ETV6 (Homo sapiens, UniProt P41212 1-452). The procedure, abridged: as §1
ETV6, sequence (P41212 whole entry): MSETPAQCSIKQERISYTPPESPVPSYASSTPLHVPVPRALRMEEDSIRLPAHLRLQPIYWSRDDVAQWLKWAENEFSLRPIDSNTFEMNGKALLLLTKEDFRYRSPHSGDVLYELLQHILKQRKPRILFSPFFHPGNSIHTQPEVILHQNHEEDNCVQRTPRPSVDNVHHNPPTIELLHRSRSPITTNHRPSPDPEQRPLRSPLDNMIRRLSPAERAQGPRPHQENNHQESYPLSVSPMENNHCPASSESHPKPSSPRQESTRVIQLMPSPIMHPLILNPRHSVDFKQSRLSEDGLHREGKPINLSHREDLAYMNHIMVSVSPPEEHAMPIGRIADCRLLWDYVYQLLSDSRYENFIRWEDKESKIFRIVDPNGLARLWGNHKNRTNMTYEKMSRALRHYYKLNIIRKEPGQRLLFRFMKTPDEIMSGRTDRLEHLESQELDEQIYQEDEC

With GCACTC, the binding signal with ERF was 1.39 fold enrichment (6-mer frequency, TF over GST control); with ETV3L it was 1.33 fold enrichment (6-mer frequency, TF over GST control); in the experiment with ETS2, 1.23 fold enrichment (6-mer frequency, TF over GST control); with SPDEF it was 1.22 fold enrichment (6-mer frequency, TF over GST control); with ETV7 it was 1.28 fold enrichment (6-mer frequency, TF over GST control); in the experiment with ELF5 it was 1.27 fold enrichment (6-mer frequency, TF over GST control). In addition, the binding signal with ETV3 was 1.28 fold enrichment (6-mer frequency, TF over GST control); with ETV6 it was 1.34 fold enrichment (6-mer frequency, TF over GST control).

With AAAATT, the binding signal with ERF is 1.48 fold enrichment (6-mer frequency, TF over GST control); with ETV3L it was 1.49 fold enrichment (6-mer frequency, TF over GST control); in the experiment with ETS2, 1.4 fold enrichment (6-mer frequency, TF over GST control); with SPDEF, 1.26 fold enrichment (6-mer frequency, TF over GST control); in the experiment with ETV7, 1.5 fold enrichment (6-mer frequency, TF over GST control); with ELF5, 1.29 fold enrichment (6-mer frequency, TF over GST control). Also, the binding signal in the experiment with ETV3 was 1.31 fold enrichment (6-mer frequency, TF over GST control); in the experiment with ETV6, 1.33 fold enrichment (6-mer frequency, TF over GST control).

As for GACCTC, the binding signal was 1.52 fold enrichment (6-mer frequency, TF over GST control) with ERF; 1.51 fold enrichment (6-mer frequency, TF over GST control) with ETV3L; 1.38 fold enrichment (6-mer frequency, TF over GST control) in the experiment with ETS2; 1.29 fold enrichment (6-mer frequency, TF over GST control) with SPDEF; 1.33 fold enrichment (6-mer frequency, TF over GST control) with ETV7; 1.32 fold enrichment (6-mer frequency, TF over GST control) with ELF5. The binding signal with ETV3 was 1.28 fold enrichment (6-mer frequency, TF over GST control); with ETV6 it was 1.42 fold enrichment (6-mer frequency, TF over GST control).

Consider CGAAAG, for which the binding signal in the experiment with ERF was 1.11 fold enrichment (6-mer frequency, TF over GST control); with ETV3L, 1.05 fold enrichment (6-mer frequency, TF over GST control); with ETS2, 1.11 fold enrichment (6-mer frequency, TF over GST control); with SPDEF it was 1.07 fold enrichment (6-mer frequency, TF over GST control); with ETV7 it was 1.19 fold enrichment (6-mer frequency, TF over GST control); in the experiment with ELF5 it was 1 fold enrichment (6-mer frequency, TF over GST control). The binding signal in the experiment with ETV3 was 1.02 fold enrichment (6-mer frequency, TF over GST control); with ETV6, 1.02 fold enrichment (6-mer frequency, TF over GST control).

On to CATCAC, for which the binding signal is 1.17 fold enrichment (6-mer frequency, TF over GST control) with ERF; 1.07 fold enrichment (6-mer frequency, TF over GST control) with ETV3L; 1.12 fold enrichment (6-mer frequency, TF over GST control) in the experiment with ETS2; 1.15 fold enrichment (6-mer frequency, TF over GST control) in the experiment with SPDEF; 1.08 fold enrichment (6-mer frequency, TF over GST control) in the experiment with ETV7; 1.11 fold enrichment (6-mer frequency, TF over GST control) with ELF5. For the same sequence, the binding signal in the experiment with ETV3 was 1.13 fold enrichment (6-mer frequency, TF over GST control); in the experiment with ETV6 it was 1.13 fold enrichment (6-mer frequency, TF over GST control).

Consider CCCTGG, for which the binding signal is 1.24 fold enrichment (6-mer frequency, TF over GST control) in the experiment with ERF; 1.16 fold enrichment (6-mer frequency, TF over GST control) in the experiment with ETV3L; 1.06 fold enrichment (6-mer frequency, TF over GST control) with ETS2; 1.02 fold enrichment (6-mer frequency, TF over GST control) with SPDEF; 1.26 fold enrichment (6-mer frequency, TF over GST control) in the experiment with ETV7; 1.06 fold enrichment (6-mer frequency, TF over GST control) with ELF5. Besides, the binding signal with ETV3 is 1.13 fold enrichment (6-mer frequency, TF over GST control); with ETV6 it was 1.05 fold enrichment (6-mer frequency, TF over GST control).

Take CCCATC: the binding signal with ERF was 1.25 fold enrichment (6-mer frequency, TF over GST control); with ETV3L, 1.15 fold enrichment (6-mer frequency, TF over GST control); with ETS2, 1.22 fold enrichment (6-mer frequency, TF over GST control); with SPDEF, 1.07 fold enrichment (6-mer frequency, TF over GST control); with ETV7, 1.08 fold enrichment (6-mer frequency, TF over GST control); in the experiment with ELF5, 1.21 fold enrichment (6-mer frequency, TF over GST control). The binding signal with ETV3 is 1.14 fold enrichment (6-mer frequency, TF over GST control); with ETV6 it was 1.1 fold enrichment (6-mer frequency, TF over GST control).

For the sequence GACATT, the binding signal in the experiment with ERF was 1.22 fold enrichment (6-mer frequency, TF over GST control); with ETV3L, 1.17 fold enrichment (6-mer frequency, TF over GST control); with ETS2, 1.11 fold enrichment (6-mer frequency, TF over GST control); with SPDEF, 1.13 fold enrichment (6-mer frequency, TF over GST control); with ETV7 it was 1.07 fold enrichment (6-mer frequency, TF over GST control); in the experiment with ELF5 it was 1.17 fold enrichment (6-mer frequency, TF over GST control). The binding signal with ETV3 is 1.21 fold enrichment (6-mer frequency, TF over GST control); in the experiment with ETV6, 1.26 fold enrichment (6-mer frequency, TF over GST control).

(Values after PMC7862700, “An all-to-all approach to the identification of sequence-specific readers for epigenetic DNA modifications on cytosine”.)
